Data reported in the supplement of paper PMC6555819.

Legend:
Assay in all cases: PBM binding z-score (relative to random genomic background probes); higher = stronger binding; sequences stand for … in GC…GCGATTGACAGCGTAGAATGAAGG
[1] = tested on: FXR:RXRa (NR concentration 270 nM, RXRa partner concentration 90 nM)
Procedure, shortened: (§1)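 Scanned fluorescence from custom Agilent 4×180K protein-binding microarrays was regression-normalized. Binding z-scores use random background probes as reference. Ligand-free nuclear receptor dimers were incubated on the arrays for 1 h and detected with antibodies against each partner (one per run).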

[2] = tested on: LXRa:RXRa (NR concentration 270 nM, RXRa partner concentration 90 nM)
Procedure, shortened: as §1

[3] = tested on: LXRa homodimer (NR concentration 270 nM)
Procedure, shortened: as §1

[4] = tested on: LXRb:RXRa (NR concentration 270 nM, RXRa partner concentration 90 nM)
Procedure, shortened: as §1

[5] = tested on: LXRb homodimer (NR concentration 270 nM)
Procedure, shortened: as §1

[6] = tested on: PPARa:RXRa (NR concentration 270 nM, RXRa partner concentration 90 nM)
Procedure, shortened: as §1

[7] = tested on: PPARg:RXRa (NR concentration 180 nM, RXRa partner concentration 90 nM)
Procedure, shortened: as §1

[8] = tested on: PPARg:RXRa 270nM:90nM, anti-RXR (NR concentration 270 nM, RXRa partner concentration 90 nM)
Procedure, shortened: as §1

[9] = tested on: PPARg:RXRa 30nM:10nM, anti-RXR (NR concentration 30 nM, RXRa partner concentration 10 nM)
Procedure, shortened: as §1

[10] = tested on: PPARg:RXRa 90nM:30nM, anti-RXR (NR concentration 90 nM, RXRa partner concentration 30 nM)
Procedure, shortened: as §1

Sequence	PBM binding z-score [1]	PBM binding z-score [2]	PBM binding z-score [3]	PBM binding z-score [4]	PBM binding z-score [5]	PBM binding z-score [6]	PBM binding z-score [7]	PBM binding z-score [8]	PBM binding z-score [9]	PBM binding z-score [10]
CCAGACAGGTGAAAGGGAACTCAGTCTGGTACGC	-0.208	-0.0389	-0.366	-0.0234	-0.681	1.63	2.51	3.24	1.06	2.69
CGTCAAAGTTCAAGGTAACGTAACAGAAAGCAGC	6.65	5.73	2.59	3.46	1.01	4.81	4.45	5.18	2.02	3.97
CCTAGTAGGTCAAGGTCACACACGCTATAGGTAC	6.32	5.5	2.71	4.64	1.12	5.98	9.25	7.51	5.53	7.55
TCTATAAGTTGAAGGGCAACCGACGAGTCCGTTT	0.654	0.764	-0.0358	0.57	0.00788	1.27	0.844	2.82	3.72	3.29
TCTGTTAGTTGAAGGGCAACCGACGAGTCCGTTT	0.758	0.866	0.374	0.639	0.983	0.837	-0.0567	1.91	3.09	2.14
ACTAGCAGGCCCAGTTTGGGTCACTCAAACAAAG	-0.0555	-0.448	-0.417	0.4	-0.861	0.93	-0.337	0.0503	-0.523	-0.144
CCTTAAGGGTCACTGACAGGTTATAGCATTTGGA	7.39	5.66	0.887	5.01	0.447	6.24	6.29	6.19	2.45	4.77
GCATATAGGTAATAGAAGGTGAAAGTCCGATTGT	0.555	1.95	0.235	0.582	-0.597	1.78	1.24	1.35	0.321	0.9
CCTTACGGGCCACTCCAGGTTATAGCATCGGAGT	0.501	3.23	0.439	-0.116	-0.752	-0.00696	0.417	-0.281	-0.409	-0.41
ATCGAAAGGGCGACGAGGTGAGTATACACCGTTT	0.314	0.222	-0.247	0.0783	-0.352	0.902	0.873	0.152	0.164	-0.136
TCATATAGGTAATACAGGAGAAAGTCGGCATCTA	0.853	1.01	0.161	0.676	0.172	1.07	1.23	2.37	3.96	2.81
GCTTGTAGATCAAGGTTGAGAAAGACTAAGCTAA	-0.651	-0.5	-0.84	-0.489	-0.831	1.3	2.27	3.37	1.77	3
CGTTCAAGGTCAAGGTCAGTGAAAGAGACTCGAA	8.13	5.69	1.57	5.06	1.66	6.33	6.87	6.8	3.49	5.56
TAGCCTTGGTCATTGGGCCAGTATAGTACGCATC	-0.646	-0.599	-0.698	-0.456	-0.537	-0.217	0.338	0.117	-0.34	-0.429
TCTTGTAGATCAGCAGGTTAATAAAGCTGGCCAA	0.186	0.321	-0.0562	0.223	-0.339	0.462	-0.26	1.38	2.55	1.7
GTACCAAGCTGAATAGGTCGTTGATGAGTAGGCG	-0.533	-0.288	-0.35	-0.237	-1.03	0.192	0.271	0.0324	-0.305	-0.334
TCGACTAGGTTAGGGGCATTCAGAATGGCGTCGA	0.141	0.372	-0.304	0.803	-0.322	1.38	1.35	2.49	1.74	2.17
ATATGTAGGTTAGCTGGGGTCATTCTGACTAGGC	4.61	5.75	3.4	4.86	1.32	5.07	5.36	5.24	2.82	4.48
GCGGCTGGGGCAAAGCAGGTTACCATAAGGTTGG	0.63	0.104	-0.673	0.159	-0.912	0.636	0.139	-0.304	-0.825	-0.577
GCTAGCAGGCCATTTGAGTCACTCAATGACGGGC	-0.524	-0.643	-0.699	-1.05	-0.622	-0.463	0.311	-0.7	-0.625	-0.728
GCATATTGGTAATACAAGGTGAAAGTCCGATTGT	0.142	-0.00547	0.127	0.0375	-0.19	0.519	0.364	0.443	0.33	0.00917
CCTGCTAGGTCATTGGTCAGCTAAAGCAGCTCGC	4.06	3.07	0.559	2.13	0.108	3.56	3.71	4.63	1.79	4.05
AATAGCAGGCCAAGTTTGGGTCACTCAAACAAAG	0.16	0.399	-0.166	0.913	-0.947	1.72	0.314	0.478	-0.511	0.171
